In PubChem BioAssay AID492956 (The Scripps Research Institute Molecular Screening Center, 2010) one finds inhibition data, which are given here for 90 molecules.

Out of some 340,000 compounds screened, about 3,300 (0.97%) were called active. The full list was thinned out, with actives kept by preference. Unmarked numbers belong to inactive results.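 How the source made its calls: active means inhibition above the mean over all tested compounds plus 3 SD (cut at about 30% in these data); inactive means the rest.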 Non-standard residues stand in square brackets, D forms with d. Residues, ends and D or L forms follow the SMILES beside them. ξ: configuration not given here. *: point of attachment. Cbz = O=C(OCc1ccccc1)*; ξL = CC(C)CC(N)C(=O)O; ξP = O=C(O)C1CCCN1

The target in the assay is Platelet-activating factor acetylhydrolase 2, cytoplasmic (Homo sapiens) (UniProt Q99487). Briefly: PAFAH2 enzyme inhibitors, primary screen, biochemical, fluorescence polarization, human (AID 492956).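 Further: inhibitors block probe labeling of enzyme so polarization drops; 0% = enzyme with DMSO and 100% = wells lacking PAFAH2 protein.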 Particulars: recombinant PAFAH2, FP-rhodamine activity probe, at 3.39 µM, stronger effect = higher value.
Regarding `O=C(Nc1nnc(SCc2c(Cl)cccc2Cl)s1)c1cccc([N+](=O)[O-])c1`, the inhibition is 57.2% (active).

Turning to `CC(=O)c1c(C)[nH]c(C(=O)OCC(=O)Nc2cc(S(=O)(=O)N3CCCCC3)ccc2C)c1C`, the inhibition is 7.66%.

As for `O=C(NC1CCCCC1)n1c(=O)oc2cc(S(=O)(=O)N3CCCCC3)ccc21`, the inhibition was -3.36%.

With `O=C(Nc1nnc(SCc2ccccc2Cl)s1)c1cccc([N+](=O)[O-])c1`, the inhibition is 32.2% (active).

For the molecule `O=C(CN1CCCCCC1)Nc1ccc(Br)cc1Br`, the inhibition is 2.02%.

As for `Cc1cc(C)c2oc(C(=O)Nc3ccc(S(=O)(=O)Nc4nccc(C)n4)cc3)cc(=O)c2c1`, the inhibition is -3.63%.

On to `CC(C)CNC(=O)COC(=O)/C=C/c1ccco1`, for which the inhibition is 69% (active).

For `Cc1ccc(-n2ncc3c2CC(C)(C)CC3NC(=O)Cc2c(C)noc2C)cc1` (stereo not given), the inhibition is -3.4%.

In the case of `CCOC(=O)c1ccccc1OC(=O)Oc1ccccc1C(=O)OCC`, the inhibition was 2.01%.

Take `C#CC(C)(C)NC(=O)c1cnc(-c2ccccc2)nc1-c1ccccc1`: the inhibition is -1.01%.

In the case of `Cc1c2cn[nH]c(=O)c2c(C)n1Cc1ccc(F)cc1`, the inhibition is -4.15%.

With `COc1ccc(S(=O)(=O)N2CCCCCC2)cc1NC(=O)Cc1ccc(OC)c(OC)c1`, the inhibition was 14.1%.

In the case of `CC(=O)Nc1ccc(S(=O)(=O)NC(C)C(=O)OCC(=O)NC2CCCC2)cc1` (stereo not given), the inhibition is -5.65%.

As for `CC1CCc2c(sc3c2C2=NS(=O)(=O)CCN2C=N3)C1` (stereo not given), the inhibition is 0.66%.

For `O=C(COC(=O)c1cc[n+]([O-])cc1)Nc1ccc(Cl)c(C(F)(F)F)c1`, the inhibition was -4.1%.

On to `NS(=O)(=O)c1cccc(NC(=O)COC(=O)/C=C/c2ccco2)c1`, for which the inhibition is 26.1%.

Turning to `CC(C)(C)c1csc(NC2=NS(=O)(=O)c3ccccc32)n1`, the inhibition was 36.9% (active).

Consider `O=C(OCCOc1ccccc1F)c1cc(S(=O)(=O)N2CCOCC2)ccc1F`, for which the inhibition was -1.58%.

`CC1CCCCC1NC(=O)CCS(=O)(=O)c1ccc2c(c1)NC(=O)CO2` (stereo not given): the inhibition is 26.2%.

With `O=C(COC(=O)c1cccnc1Cl)Nc1ccc(S(=O)(=O)N2CCOCC2)cc1`, the inhibition is -2.28%.

For `C=CCn1c(=S)[nH]c2scc(-c3ccco3)c2c1=O`, the inhibition is 38.7% (active).

Take `Cc1ccc2c(c1)N(CC(=O)NCC1CCCO1)C(=O)CO2` (stereo not given): the inhibition was 3.2%.

As for `COC(=O)CNc1nc(Cl)nc(N2CCC(C)CC2)n1`, the inhibition is -3.76%.

As for `O=C(OCC(=O)c1cccs1)c1ccc([N+](=O)[O-])o1`, the inhibition was -2.46%.

As to `O=C(Cc1ccc(NC(=O)C2CCCN(C(=O)C3CCCCC3)C2)cc1)Nc1cccc(C(=O)N2CCCCC2)c1` (stereo not given), the inhibition was -2.71%.

In the case of `CCCN(CC(=O)Nc1ccccc1C)C(=O)c1ccc2[nH]c3c(c2c1)CC(C)CC3` (stereo not given), the inhibition is 8.67%.

Take `O=C(COC(=O)c1cc([N+](=O)[O-])ccc1NCc1ccccc1)NC1CCCCC1`: the inhibition was 9.35%.

With `O=C(O)CSc1nccc2ccccc12`, the inhibition is 2.03%.

Regarding `COc1ccc(Cc2nc3ccc(C(=O)N4CCC(N(C)C)C4)cc3o2)cc1` (stereo not given), the inhibition was 1.02%.

On to `O=C(CSc1nnc(COc2ccc(Cl)cc2)n1Cc1ccco1)N1CCNC1=O`, for which the inhibition is 6.03%.

With `CC1(C)CC(=O)c2cnc3nc4ccccc4n3c2C1`, the inhibition is -0.49%.

With `CC(C)CC(NC(=O)C1CCCN1C(=O)[C@@H](C)NC(=O)OCc1ccccc1)C(=O)NCC(N)=O` (stereo not given in full) (Cbz-[dA][ξP][ξL]G-NH2), the inhibition is 3.95%.

With `COCCN(CCOC)c1nc(N)c2c(N)nc3c(c2c1C#N)CC(=O)N3Cc1ccc(Cl)cc1`, the inhibition was 5.58%.

Take `CCOc1ccc2nc(/N=C/c3nc(-c4ccccc4)oc3O)sc2c1`: the inhibition is 2.86%.

Take `Cc1ccc2oc(=O)ccc2c1`: the inhibition is 1.28%.

In the case of `O=C(COC(=O)/C=C/c1nc2ccccc2s1)Nc1ccccc1Oc1ccccc1`, the inhibition is -12.4%.

Regarding `N#Cc1ccc(C(=O)OCC(=O)NC(=O)NC2CCCCC2)cc1`, the inhibition was 6.68%.

As for `O=c1oc(-c2ccco2)nc2sc3c(c12)CCCCC3`, the inhibition was 46.4% (active).

With `COc1ccc(C2=NN(c3ccccc3)C(c3cccs3)C2)cc1` (stereo not given), the inhibition is 6.25%.

As for `O=S(=O)(c1ccc(Cl)cc1)c1nc(-c2ccco2)oc1N1CCCCC1`, the inhibition was -0.15%.

Consider `O=C(O)Cc1csc(NC(=O)CSc2nnnn2-c2ccc(O)cc2)n1`, for which the inhibition was 1.29%.

With `Cc1ccc(NC(=O)COC(=O)C2C3CC4OC(=O)C2C4C3)cc1Cl` (stereo not given), the inhibition was 88.2% (active).

`O=C(COC(=O)c1ccc(Cl)nc1)NCc1ccc2c(c1)OCO2`: the inhibition was 5.61%.

`CCOc1ccccc1NS(=O)(=O)c1cc2c3c(c1)C(C)C(=O)N3CCC2` (stereo not given): the inhibition is 6.38%.

Take `N[C@@H](Cc1ccccc1)C(=O)N1CCC(C(=O)NCC(=O)Nc2ccc(F)cc2)CC1`: the inhibition was -5.9%.

As for `CN(C)c1ccc2c(=O)[nH][nH]c(=O)c2c1`, the inhibition was 0.81%.

As for `CCN(CC)S(=O)(=O)c1ccc(N2CCN(C)CC2)c(NC(=O)Nc2ccccc2F)c1`, the inhibition is -13.1%.

On to `O=C(COC(=O)C1CC2C=CC1C2)Nc1ccccc1` (stereo not given), for which the inhibition is 77.7% (active).

On to `O=C(CNCCO)NC12CC3CC(CC(C3)C1)C2`, for which the inhibition was 0.19%.

On to `O=[N+]([O-])c1cc(S(=O)(=O)NCCc2ccccn2)ccc1Cl`, for which the inhibition is 4.86%.

Consider `CN(CCc1ccccc1)C(=O)c1cccc(NC(=O)Cc2cccc(NC(=O)C3CCCN(C(=O)C4CCC4)C3)c2)c1` (stereo not given), for which the inhibition is -1.94%.

Consider `Cn1c(=O)c2c(ncn2CC(=O)N/N=C/c2cn[nH]c2-c2ccc(F)cc2)n(C)c1=O`, for which the inhibition was 3.66%.

In the case of `Nc1ccc(C(=O)OCC(=O)NC2CCCc3ccccc32)cc1[N+](=O)[O-]` (stereo not given), the inhibition was 56.6% (active).

Consider `CCOC(=O)c1c(-c2ccccc2)oc2cc(Br)c(O)c(C=O)c12`, for which the inhibition is 6.96%.

Turning to `O=C(NC1CCCC1)C1CC(=O)N(c2ccc(F)cc2)C1` (stereo not given), the inhibition was 5.88%.

Consider `CCCCCn1c(=O)[nH]c2cc(C(=O)NCCCN3CCCCC3C)ccc2c1=O` (stereo not given), for which the inhibition was -5.12%.

In the case of `O=C(COC(=O)c1c2c(nc3ccccc13)CCCC2)c1ccc(Br)s1`, the inhibition was -8.93%.

As to `CC(NC(=O)CN1CCN(Cc2ccc(Cl)cc2)C1=O)c1ccc2c(c1)OCCO2` (stereo not given), the inhibition was 1.47%.

With `COC(=O)CCSc1nccn1Cc1ccccc1`, the inhibition was 3.07%.

Consider `Cc1cc(C)cc(C(=O)NC(=S)Nc2ccc3[nH]c(=O)[nH]c3c2)c1`, for which the inhibition is -14%.

As to `CNN/C(N=Cc1ccc([N+](=O)[O-])s1)=N\S(=O)(=O)c1cc(C)c(Cl)cc1SCc1ccccc1`, the inhibition was 5.01%.

In the case of `Cc1cc(C)nc(NC(=O)c2cccc([N+](=O)[O-])c2)c1`, the inhibition is -7.58%.

As for `COc1ccc(/C=C/C(=O)OCC(=O)NC2CCCCCC2)cc1OC`, the inhibition was 87.4% (active).

Turning to `COc1ccc(C(=O)OCC(=O)Nc2ccc3[nH]c(=O)[nH]c3c2)c(OC)c1OC`, the inhibition was 2.25%.

On to `Cc1cnc(C(=O)OCC(=O)Nc2ccc(Cl)cc2Cl)cn1`, for which the inhibition was -10.2%.

As to `COC(=O)c1onc(-c2c(OC)cc(OC)cc2OC)c1C(=O)OC`, the inhibition was -0.23%.

As for `COC(=O)Nc1nc2ccc(Sc3ccccc3)cc2[nH]1`, the inhibition was -5.35%.

Take `CCC(=O)c1ccc(OCC(=O)OCC(=O)NC2CCCCCC2)cc1`: the inhibition was 1.93%.

Regarding `COc1ccccc1Nc1nc(N)nc(CSC(=S)N2CCOCC2)n1`, the inhibition was 30.8% (active).

As for `OC(CNC1CCCC1)COc1ccc(F)cc1` (stereo not given), the inhibition is -6.14%.

On to `Cc1ccc(S(=O)(=O)N(C)C)cc1NC(=O)COC(=O)c1c(C)noc1C`, for which the inhibition is -9.47%.

As for `O=C(NCCNc1ccc([N+](=O)[O-])cc1)c1cccc2c(Br)cccc12`, the inhibition was 2.72%.

Regarding `CC1=NNC(=O)C1Cc1c(Cl)cccc1Cl` (stereo not given), the inhibition is 5.21%.

On to `COCCCN1C(=O)C(=O)/C(=C(/O)c2ccc(S(=O)(=O)N3CCOCC3)cc2)C1c1ccc(F)cc1` (stereo not given), for which the inhibition is 1.52%.

Turning to `O=C1N(c2ccccc2)C(=Nc2ccccc2)SC12CC2`, the inhibition was -1.71%.

On to `Cc1cc(=O)oc2c(C)c(OCC(=O)NCCN3CCOCC3)ccc12`, for which the inhibition is -1.89%.

Consider `CCn1c(SCC(=O)N/N=C/c2ccncc2)nc2ccccc21`, for which the inhibition is 14.4%.

Take `O=C(COC(=O)c1n[nH]c2ccccc12)Nc1ccccc1Br`: the inhibition was 47.3% (active).

In the case of `Cc1ccc(OCC(=O)Nc2cccc3c2CCCC3)cc1C`, the inhibition is -17.9%.

`O=C(COC(=O)Cc1ccc([N+](=O)[O-])cc1)NC1CCCCCC1`: the inhibition is 2.56%.

As to `COc1cccc(NC(=O)COc2cc(C)cc3oc(=O)cc(C)c23)c1`, the inhibition was -3.3%.

For `COc1ccc(S(=O)(=O)N2CCOCC2)cc1NC(=O)Cc1c(F)cccc1Cl`, the inhibition was 43.5% (active).

Take `COc1ccc(C(=O)OCC(=O)c2ccc(Cl)s2)c(OC)c1OC`: the inhibition is 65.5% (active).

With `O=C(COC(=O)c1c(Cl)cccc1Cl)Nc1cccc(S(=O)(=O)NC2=NCCCCC2)c1`, the inhibition was 8.12%.

Consider `COC(=O)C1=C(C(=O)OC)C(c2cc([N+](=O)[O-])ccc2O)c2sc(=O)[nH]c2S1` (stereo not given), for which the inhibition was 11.7%.

With `CCn1cc(CN2CCN(CC(C)(C)C)C(CCO)C2)c2ccccc21` (stereo not given), the inhibition is 1.37%.

`COc1ccc(C(C(=O)NCc2ccccc2)N(Cc2cccs2)C(=O)c2cnccn2)cc1` (stereo not given): the inhibition was 2.03%.

For the molecule `O=C(COC(=O)/C=C/c1ccc(OC(F)F)cc1)NC1CCCCC1`, the inhibition is 59.9% (active).

As to `CC(=O)c1nn(-c2ccc(C)cc2)cc1C(=O)c1cccc(Br)c1`, the inhibition was 1.51%.

`CC(=O)NC12CC3CC(C1)CC(C(=O)N1CCN(S(=O)(=O)c4cccs4)CC1)(C3)C2`: the inhibition is 17.5%.
